# Assay outcomes from PubChem.
# In the library only some 2.3% were active in any assay of this set; here they are far more common.
# CHRM1 PAM: human M1 muscarinic receptor positive allosteric modulators, primary screen, CHO-K1 cells, Fluo-8 calcium fluorescence, 1536-well; hit rate 0.088% among 360,000; CHO-K1 hM1, ACh EC20; 0% = ACh EC20, 100% = maximal ACh; activation, % at 3 µM; AID 588819, 2011; Muscarinic acetylcholine receptor M1 (Homo sapiens), P11229; in the data active = activation above about 19%, passing the limit was not always enough
# Target sequence (P11229 whole entry, looked up): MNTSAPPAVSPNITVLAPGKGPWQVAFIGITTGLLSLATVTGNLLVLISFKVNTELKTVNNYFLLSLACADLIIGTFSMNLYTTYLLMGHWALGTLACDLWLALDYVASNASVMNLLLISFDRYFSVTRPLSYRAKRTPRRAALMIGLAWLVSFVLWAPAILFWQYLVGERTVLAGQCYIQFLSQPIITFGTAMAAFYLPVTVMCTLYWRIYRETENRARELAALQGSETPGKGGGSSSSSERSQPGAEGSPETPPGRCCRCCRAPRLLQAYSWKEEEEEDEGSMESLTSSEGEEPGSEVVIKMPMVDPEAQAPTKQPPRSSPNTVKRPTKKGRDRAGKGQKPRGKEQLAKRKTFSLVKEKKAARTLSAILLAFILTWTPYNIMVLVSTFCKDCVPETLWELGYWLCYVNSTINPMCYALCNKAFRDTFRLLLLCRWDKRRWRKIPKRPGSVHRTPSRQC
# CHO-K1 Ca antag: M1 antagonist counterscreen hit in parental CHO-K1 cells. ATP-induced calcium, Fluo-8 fluorescence. inhibition, % at 3 µM. hit rate 0.6% among 360,000. AID 602250;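 active = inhibition above a per-plate cutoff, the plate's mean sample inhibition plus 3 SD, cut at about 24% in these data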
# M1 ag parental: counter-screen for M1 agonists: effect in parental CHO-K1 cells | Fluo-8 calcium fluorescence; scaled to maximal ATP response, vehicle zero | hit rate 0.48% among 360,000 | activation, % at 3 µM; in the data active = activation above about 15%;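 note: untransfected CHO-K1 host cells lacking M1 receptor as counterscreen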
# M1 ag: human M1 muscarinic receptor agonists, primary screen, Fluo-8 calcium fluorescence, CHO-K1 cells, HTS | Muscarinic acetylcholine receptor M1 (Homo sapiens), P11229 | CHO-K1 hM1, agonist mode; 0% DMSO, 100% acetylcholine EC100 | activation, % at 3 µM | hit rate 0.33% among 360,000;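 active = activation above the run's mean compound activation plus 3 SD, cut at about 16% in these data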;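 note: peak over basal fluorescence ratio within a 140 s kinetic read after compound addition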
# M1 antag: human M1 muscarinic receptor antagonists, primary screen, CHO-K1 cells, Fluo-8 calcium fluorescence, 1536-well. Muscarinic acetylcholine receptor M1 (Homo sapiens), P11229. CHO-K1 hM1, ACh EC80 antagonist. inhibition, % at 3 µM. hit rate 1.3% among 360,000;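 active = percent inhibition above its own plate's cutoff, namely the mean of that plate's compound wells plus 3 SD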;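 note: peak over basal fluorescence ratio during 140 s after agonist addition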
# CHO-K1 Ca PAM: nonselective calcium activators in parental CHO-K1 cells, primary screen, counter-screen for M1 PAM project, cell-based, Fluo-8 calcium fluorescence, full deck, 1536-well; ATP EC20; 0% at ATP EC20, 100% at ATP max; activation, % at 3 µM; hit rate 0.02% among 360,000;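 active = activation above the run cutoff, the mean activation of all test compounds plus 3 SD, cut at about 40% in these data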;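 note: peak over basal fluorescence ratio in a 140 s read after ATP addition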
# Hits are given with their value; – = inactive; · = not tested or not shown.
SMILES,CHRM1 PAM,CHO-K1 Ca antag,M1 ag parental,M1 ag,M1 antag,CHO-K1 Ca PAM
O=C(NCC1=C(c2ccc3ccccc3c2)C[C@@H]2CC[C@H]1N2Cc1ccco1)c1ccncc1,–,–,–,–,–,–
c1ccc(-c2cc(-c3ccccc3)[n+](-c3ccccc3)c(-c3ccccc3)c2)cc1,–,–,–,–,43,–
CCOC(=O)C1(CCc2ccccc2)CCN(Cc2cccc3cnccc23)CC1,–,–,–,–,47.7,–
C[C@H]1CC[C@@H]2N(C1)C[C@H]1[C@@H]3C[C@H]4[C@@H](CC(=O)[C@H]5C[C@@H](O)CC[C@@]54C)[C@@H]3CC[C@H]1[C@]2(C)O,–,–,–,–,86,–
C[C@@H]1CN([C@H](C)CO)C(=O)CCCn2cc(nn2)CO[C@H]1CN(C)C(=O)Oc1cccc2ccccc12,–,–,–,–,–,–
CCC[N+]12CCC(CC1)C(=C(c1ccccc1)c1ccccc1)C2,–,–,–,–,99,–
Cc1ccccc1-[n+]1c(-c2ccccc2)cc(-c2ccccc2)cc1-c1ccccc1,–,–,–,–,65,–
COc1ccc2c(c1)C13CCN4CC5=CCOC6CC(=O)N2C1C6C5CC43 (stereo not given),–,–,–,–,–,–
CCOc1cc2c(cc1OCC)-n1cccc1C(c1ccc(F)cc1)NC2 (stereo not given),–,–,–,–,–,–
Cc1cccc(-n2c(O)c(C=NCCN3CCNCC3)c(=O)[nH]c2=S)c1,–,–,–,52.7,–,–
COC(=O)C1=C(c2ccccc2)C[C@@H]2CC[C@H]1N2C(=O)NCc1ccccc1,–,–,–,–,–,–
CN1CCN(CCC(C#N)(c2ccccc2)c2ccccc2)CC1,–,–,–,–,99,–
CCC(c1nnnn1C1CCCCC1)N1CCC2(CC1)C(=O)NCN2c1ccccc1 (stereo not given),–,–,–,–,–,–
COc1ccc(NC2Oc3cc4c(cc3C(c3cc(OC)c(OC)c(OC)c3)C2C)OCO4)cc1 (stereo not given),–,–,–,–,–,–
CCOC(=O)c1cccc(C2=C(CNC(C)=O)[C@H]3CC[C@@H](C2)N3Cc2ccccc2)c1,–,–,–,–,31,–
COC(=O)C1(F)C(=O)NC(=O)NC1O (stereo not given),·,–,–,·,·,–
CCN(CC)S(=O)(=O)c1cc(NC(=O)C(C)N2CC=C(c3ccccc3)CC2)ccc1C (stereo not given),–,–,–,–,37.2,–
CCOc1cc2c(cc1OCC)-n1cccc1C(c1cc(OC)ccc1F)NC2 (stereo not given),–,–,–,–,–,–
Oc1ccc(-[n+]2c(-c3ccccc3)cc(-c3ccccc3)cc2-c2ccccc2)cc1,–,–,–,–,–,–
CC(=O)C1C(N2CC2)CC2C3CC=C4CC(O)CCC4(C)C3CCC21C (stereo not given),–,–,–,–,–,–
Nc1cc(C(=O)Nc2ccccc2F)ccc1N1CC2CC(C1)c1cccc(=O)n1C2 (stereo not given),–,–,–,–,–,–
CCC(C)c1cnc(CC(C)C)c(=O)n1O (stereo not given),–,–,–,–,–,–
CCN1CCN(CC(c2ccccc2)c2ccccc2)CC1,–,–,–,–,99.8,–
CCCC(=O)OCC[N+](C)(C)C,–,–,–,43,–,–
COC(=O)C1=C(c2ccc(F)cc2F)C[C@@H]2CC[C@H]1N2C(=O)NC(C)C,–,–,–,–,–,–
SMILES,CHRM1 PAM,CHO-K1 Ca antag,M1 ag parental,M1 ag,M1 antag,CHO-K1 Ca PAM
CSCCC(c1nnnn1C1CCCC1)N1CCC(n2c(=O)[nH]c3ccccc32)CC1 (stereo not given),–,–,–,–,–,–
CC12Nc3ccccc3C(=O)N1Cc1cnnn1-c1ccccc12 (stereo not given),·,–,–,·,·,–
CN1[C@H]2CC[C@@H]1C(C(=O)N1CCOCC1)=C(O)C2,–,–,–,–,–,–
COC(=O)C1=C(c2ccc(Cl)c(C(F)(F)F)c2)C[C@@H]2CC[C@H]1N2C,–,–,–,–,32.1,–
COc1ccc(-c2ccc3c(c2)CNCc2cnnn2-3)cc1,–,–,–,–,–,–
CN(C)CCSC1c2ccccc2CSc2ccccc21 (stereo not given),–,–,–,–,99,–
Oc1ccccc1-[n+]1c(-c2ccccc2)cc(-c2ccccc2)cc1-c1ccccc1,–,–,–,–,–,–
O=C1Nc2ccc(Br)cc2C(c2ccccc2)=NC1O (stereo not given),–,–,–,–,–,–
O=[N+]([O-])c1ccc(N2CCNCC2)cc1N1CCCCC1,–,–,–,–,–,–
CC[N+]12CCC(CC1)C(=C(c1ccccc1)c1ccccc1)C2,–,–,–,–,98,–
CCC[N+]12CCC(CC1)C(C(O)(c1ccccc1)c1ccccc1)C2 (stereo not given),–,–,–,–,60,–
O=c1[nH]c2ccccc2n1C1CCN(CCCC(c2ccc(F)cc2)c2ccc(F)cc2)CC1,–,–,–,21.3,–,–
CCC(c1nnnn1-c1ccc(OC)cc1)N1CCC2(CC1)C(=O)NCN2c1ccccc1 (stereo not given),–,–,–,–,–,–
CC(C)C[C@@H]1COc2cccc(N3CCN(C)CC3)c2S(=O)(=O)N1,·,–,–,·,·,–
Nc1c2c(nc3sc4c(c13)CCCC4)CCCC2,–,–,–,–,–,–
CN1CCC2(CC1)N=C(c1ccc(F)cc1)C(=S)N2,–,–,–,–,26,–
COC(=O)C1=C(c2ccc(F)cc2F)C[C@@H]2CC[C@H]1N2C,–,–,–,–,84.4,–
Cc1ccc2c(c1)C1CN(C)CCC1N2C(=O)c1cccs1 (stereo not given),–,–,–,–,–,–
CC(=O)OC1C=CC2[C@H]3Cc4ccc(O)c5c4[C@@]2(CCN3C)C1O5 (stereo not given in full),–,–,–,–,–,–
CS(=O)(=O)c1ccc(C2=C(CNC(=O)c3nccs3)[C@H]3CC[C@@H](C2)N3CCOc2ccccc2)cc1,–,–,–,–,56,–
Cc1ccc(CN2C3CCCC2CC(NC(=O)Nc2cccc(F)c2)C3)cc1 (stereo not given),–,–,–,–,38,–
